Assay outcomes as filed in PubChem BioAssay.
MEX-5 binding: C. elegans MEX-5 TCR-2 RNA binding activity; hit rate 0.38% among 300,000; Q9XUB2; activity score (negative = inhibition of binding), % at 10 µM; MEX-5/FITC-TCR2 RNA binding, fluorescence polarization; active compounds read low; AID 1832;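 active = inhibition past about -25% in most replicates, and total fluorescence under double the plate's negative control median, limit read from the data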;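 also: 0% = DMSO and -100% = 5 µM competing unlabeled TCR2 RNA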
MCL1-BIM inh: inhibitors of human MCL1 binding to BIM-BH3 peptide; hit rate 0.68% among 320,000; AID 2057; inhibition, % at 10.9 µM; Q07820; GST-MCL1 / FITC-Bim-BH3 fluorescence polarization;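 active = inhibition above the mean inhibition of all tested compounds plus 3 SD, set per campaign, cut at about 40% in these data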;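 also: 0% = DMSO wells and 100% = unlabeled Bim-BH3 peptide control; higher means more loss of mP so more displacement of Bim peptide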
Bcl-xL primary: inhibitors of human Bcl-xL; Q07817; GST-Bcl-xL / FITC-Bim BH3 peptide fluorescence polarization; inhibition, % at 10.9 µM; hit rate 0.7% among 320,000; AID 2129;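 active = inhibition above the mean of all tested compounds plus 3 SD, cutoff set per campaign, cut at about 30% in these data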;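 also: 0% = DMSO wells and 100% = unlabeled Bim-BH3 peptide competitor; inhibitors lower millipolarization by displacing the labeled peptide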
GLD-1 RNA inh: GLD-1-TGE RNA interaction inhibition (C. elegans). purified GLD-1 + fluorescein TGE RNA, fluorescence polarization. inhibition, % at 5.96 µM. AID 2280. hit rate 0.44% among 320,000. Q17339;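 active = percent inhibition above a per-plate cutoff, the plate mean of test compounds plus 3 SD, cut at about 30% in these data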;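 also: 0% = DMSO wells with GLD-1 and probe and 100% = wells lacking GLD-1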
Target sequence (Q17339 whole entry, looked up): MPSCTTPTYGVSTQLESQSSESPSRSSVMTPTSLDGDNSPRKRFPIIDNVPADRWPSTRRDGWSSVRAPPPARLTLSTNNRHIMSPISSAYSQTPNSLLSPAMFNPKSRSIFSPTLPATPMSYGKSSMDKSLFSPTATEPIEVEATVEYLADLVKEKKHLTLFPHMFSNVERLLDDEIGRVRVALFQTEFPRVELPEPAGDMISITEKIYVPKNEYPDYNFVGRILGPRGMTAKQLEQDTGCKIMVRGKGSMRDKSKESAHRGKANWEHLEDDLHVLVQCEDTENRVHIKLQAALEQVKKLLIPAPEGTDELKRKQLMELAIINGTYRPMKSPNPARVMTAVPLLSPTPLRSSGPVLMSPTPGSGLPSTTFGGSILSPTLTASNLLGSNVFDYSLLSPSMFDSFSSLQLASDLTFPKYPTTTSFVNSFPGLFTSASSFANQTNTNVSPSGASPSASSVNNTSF
E coli Lon inh: inhibitors of E. coli Lon protease; purified E. coli Lon protease, fluorescence polarization; P0A9M0; inhibition, % at 7.94 µM; AID 602123; hit rate 0.42% among 360,000; in the data active = inhibition above about 13%, passing the limit was not always enough;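 also: 0% = enzyme with probe and DMSO and 100% = no enzyme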
EBV gp42 block: blocks Epstein-Barr virus glycoprotein 42 binding | inhibition, % (tested at 21.74 µM) | AID 1085 | hit rate 0.42% among 220,000 | Fluorescence polarization binding assay, mP read-out; in the data active = inhibition above about 50%
Starred values were filed as active, the others as inactive; / = no result given. Rows were chosen to be rich in hits. Some 1.5% of all compounds tested hit in one or more screens of this group.

SMILES	MEX-5 binding	MCL1-BIM inh	Bcl-xL primary	GLD-1 RNA inh	E coli Lon inh	EBV gp42 block
Cc1ccc(NC(=O)COc2ccc(/C=C3/SC(=Nc4ccccc4)N(Cc4cccnc4)C3=O)cc2)cc1	-60*	-14	-10	-8	-9	8
CC(C)N1C(=O)C(=O)N(CC(=O)N2CCc3ccccc32)C1=O	/	4	2	6	-6	/
N#Cc1c(SCC(N)=O)nc2c(c1-c1ccc(O)cc1)CCCC2	1	3	4	1	-2	111*
O=C(NC1CC1)c1ccc(-c2cnc3cccnn23)cc1	/	/	/	/	0	/
CCCCCCCCOC(=O)c1cc([N+](=O)[O-])c(Sc2ncnc3nc[nH]c23)c([N+](=O)[O-])c1	/	/	/	/	-2	/
COc1ccc(/C=C/C(=O)c2c(C)cc(C)[nH]c2=O)c2ccccc12	-28*	-14	-3	-7	-14	/
O=C1C(Cl)=C(N2CCCCC2)C(=O)C(Cl)=C1c1cnc(N2CCCCC2)s1	-4	/	/	/	5	-21
COc1ccc(N2CCN(Cc3oc(CO)cc(=O)c3O)CC2)cc1	-2	42*	53*	22	-10	-9
O=C(Nc1cccc2ccccc12)N(CCO)C1CCS(=O)(=O)C1 (centres undefined)	2	7	-1	-1	5	/
O=C(NN1C(=O)c2ccccc2NC1c1ccccn1)c1ccc([N+](=O)[O-])cc1 (centres undefined)	-44*	-5	-3	-2	-7	-5
Cc1cc(=O)n2[nH]c(SCc3ccccc3)nc2n1	2	-2	-1	1	12	-15
N#CC1=C(N)C(C#N)(C#N)C(c2cccnc2)C2COCC=C12 (centres undefined)	-26*	28	27	23	4	3
CC(=O)N(C)c1ccc(N=Nc2c(C)[nH]n(C(N)=S)c2=O)cc1	-32*	0	-1	4	-3	-8
Cn1c(O)c(C=Nc2ccc(N3CCOCC3)cc2)c(=O)n(C)c1=S	-27*	/	/	/	-20	112*
COc1ccc(Nc2ncc3c(n2)CC(c2ccc(C)cc2)CC3=O)cc1 (centres undefined)	-2	7	6	3	-14	-16
O=C(CNC(=O)N1CC(=O)Nc2ccccc21)NCc1ccccc1Cl	-2	6	3	6	-1	/
Cc1nc(C(F)(F)F)nc(Nc2ccc(N=Nc3ccccc3)cc2)c1C#N	2	-4	1	3	-4	-18
CC(=O)Nc1ccc(NC(=O)CSc2ccc(C(F)(F)F)cc2[N+](=O)[O-])cc1	0	11	0	-6	-6	-19
Cc1ccccc1NC(=S)N/N=C1\CC(C)(C)Oc2ccc(O)cc21	2	8	82*	4	-7	-2
COc1cccc(-n2nc3c(=S)[nH]nc(C)c3c2C)c1	-7	6	3	-4	-4	-11
COc1cc(CNc2ncnc3c2ncn3[C@H]2CN(Cc3ccc4c(c3)OCO4)C[C@@H](CO)O2)cc(OC)c1OC	/	/	/	/	-12	/
NC(=S)N=Nc1ccc(NN=C(N)N)cc1	-53*	16	13	-1	-3	/
O=C(NN1C(=O)c2ccccc2NC1c1ccccn1)c1ccc(Br)cc1 (centres undefined)	-30*	-1	1	-1	4	-19
COc1ccc(CCN(Cc2nc3ccccc3c(=O)[nH]2)C(=O)c2ccco2)cc1OC	0	-1	1	-8	0	98*
CCCCC1=CC2=CC(=O)C(C)(OC(=O)C3CCCC3)C(=O)C2=CO1 (centres undefined)	-10	32	11	36*	-26	0
SMILES	MEX-5 binding	MCL1-BIM inh	Bcl-xL primary	GLD-1 RNA inh	E coli Lon inh	EBV gp42 block
CCn1cc(C(=O)NCCCN2CCC(C)CC2)c(=O)c2cc(S(=O)(=O)N3CCOCC3)ccc21	-1	1	7	-3	1	/
CN1C[C@@H]2C(c3ccccc3)C3(c4ccc(C#N)cc4)CC2(C3)[C@H]1c1ccccc1 (some centres undefined)	1	-1	-1	3	4	-20
CN1C(=O)/C(=C2\SC(=S)N(CCCCCC(=O)O)C2=O)c2ccccc21	-2	4	8	9	8	73*
NC(=S)n1[nH]c(-c2ccc([N+](=O)[O-])cc2)c(N=Nc2cccc(Cl)c2)c1=O	-2	/	/	/	2	100*
NS(=O)(=O)c1ccc(NS(=O)(=O)c2ccc(NC(=O)c3ccc(-c4ccccc4)cc3)cc2)cc1	2	6	6	1	5	16
O=C(N=c1ccn(-c2nc3ccccc3nc2NS(=O)(=O)c2ccc(Cl)cc2)cc1)c1cccs1	-9	44*	48*	15	3	-51
CC(=O)Nc1ccc(N2CCc3c(C)c(C#N)c4nc5ccccc5n4c32)cc1	-14	7	19	11	/	59*
N=C1S/C(=C\c2ccc(-c3cccc(Cl)c3)o2)C(=O)N1c1nccs1	0	1	8	-6	-41	76*
CCn1ccnc1CNC(=O)c1ccc2oc(CCCc3ccccc3)nc2c1	-1	0	5	3	-6	/
CCN1/C(=C2/SC(=S)N(NC(C)=O)C2=O)Sc2ccc(OC)cc21	-46*	-7	1	-27	-31	/
CCCCN(C(=O)C1CCCC1)C1CCS(=O)(=O)C1 (centres undefined)	2	/	/	/	5	/
CCN1CCN(Cc2ccc(NC(=O)c3ccc(C)c(NC(=O)c4nccn4C)c3)cc2C(F)(F)F)CC1	0	8	3	-4	3	-14
CCCC(=O)N1CCN(c2ccc(NC(=S)NC(=O)CC)cc2)CC1	1	7	9	3	-6	6
CC1C(=O)N(Cc2cn(CCC3OCCCO3)nn2)CCS(=O)(=O)N1Cc1ccc(-c2ccccc2)cc1 (centres undefined)	/	/	/	/	6	/
COc1cc(C(=O)NNC(=O)COc2cccc(F)c2)ccc1OCC(=O)N1CCOCC1	/	-1	-3	-3	-7	/
O=C(NC[C@@H]1CCCO1)c1cccc2c1C(=O)c1ccc(N3CCOCC3)cc1S2(=O)=O	/	/	/	3	-37	/
CCOc1cc(C=C2C(=O)c3ccccc3C2=O)ccc1OCC(=O)Nc1ccc(C)cc1	-36*	20	15	6	12	88*
Cc1cc(S(=O)(=O)n2[nH]c(=O)c(CCO)c2C)c(Cl)cc1Cl	-1	5	67*	11	-6	/
CCCCN(C)C(=O)CCC(=O)NNc1nc2ccccc2c2nc(C)nn12	-32*	5	2	0	1	5
O=C(CSc1ccsc1[N+](=O)[O-])Nc1cccc(F)c1	-3	/	/	/	-5	62*
COC(=O)[C@H](CCSC)NC(=O)NC1CCN(Cc2ccccc2)CC1	-36*	19	16	10	-1	-19
O=C1N=c2ccc([N+](=O)[O-])cc2=C1c1sc(=O)[nH]c1O	-59*	15	14	5	-13	/
CC(C)(C)OC(=O)NCCCC1=CC2=CC(=O)C(C)(O)C(=O)C2=CO1 (centres undefined)	-20	37	34*	26	/	/
Cc1cccc(-c2cccc(NC(=O)C3CCCN(C(=O)c4cccnc4)C3)c2)c1 (centres undefined)	1	/	/	/	-4	/
